From PubChem BioAssay (Tox21)
Records with an inconclusive call do not appear. A number with no mark means an inactive call. Activity calls are given as the source filed them. Calls follow the shape of the dose curve; as a rule, active = well fitted cell-killing curve with a large enough effect in the repeat runs; inconclusive = weak or mixed curves, or effect the other way; inactive = flat fitted curve, though single readings scatter.

experiment: cAMP Responsive Elements (CRE) small molecule agonists, cell-based qHTS assay: qHTS cell viability counter screen (AID 2060914); details: CRE-bla HEK293T viability, CellTiter-Glo luminescence, 5 h; series mostly up to 92.4 µM; activity change, negative = cytotoxicity: at the top concentration;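 also: viability read after 3 h of compound exposure; nearly all actives have a fitted effect of over 50% in size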
Description: National Center for Advancing Translational Sciences [NCATS]
Division of Preclinical Innovation [DPI]
U.S. Environmental Protection Agency [EPA]
National Institutes of Environmental Health Sciences [NIEHS]
National Toxicology Program [NTP]
U.S. Food and Drug Administration [FDA]
CREB (cyclic-AMP Responsive Element Binding Protein) is a cellular transcription factor. It binds to certain DNA sequences called cAMP Responsive Elements (CRE) and regulates the transcription of the genes. […] This cell line can be used to find agonists/antagonists of the cyclic AMP signaling pathway. The activation of the report gene under culture conditions can be detected by fluorescence intensity. This cell line has been used to screen the Tox21 10K compound library to identify agonists that induce oxidative stress. The cytotoxicity of the Tox21 compound library against the CRE-bla cell line was tested in parallel by measuring the cell viability using CellTiter-Glo assay (Promega, Madison, WI) in the same wells.
Tox21 Assay Protocol Summary:
CRE-bla Hek 293T cells were suspended in assay medium (DMEM containing 10% dialyzed FBS, 0.1 mM NEAA, 1 mM sodium pyruvate and 25 mM HEPES) and dispensed at 2,000 cells/5 uL /well into 1536-well black wall/clear bottom plates using a Multidrop Combi (ThermoFisher Scientific, Waltham, MA) dispenser. After the assay plates were incubated at 37 C/5% CO2 for 18 hrs, 23 nL of compounds dissolved in DMSO, positive controls or DMSO only was transferred to the assay plate by a pintool workstation (Kalypsys, San Diego, CA). After the plates were incubated at 37 C/5% CO2 for 3 hrs, 1 uL of LiveBLAzer B/G FRET substrate (Invitrogen, Carlsbad, CA) was added to each well using Bioraptr Flying Reagent Dispenser (FRD, Aurora Discovery, San Diego, CA). The plates were incubated at room temperature for 2 h, then fluorescence intensities were measured using an Envision plate reader (PerkinElmer, Shelton, CT) at Excitation 405nm, Emission 460nm and 530nm. The % activity was determined from the ratio of 460nm/530nm. For cell viability readout that measures cytotoxicity, 4 uL /well of CellTiter-Glo reagent was added into the assay plates using Bioraptr FRD. After 30 min incubation at room temperature, the luminescence intensity in the assay plates was measured using a ViewLux (PerkinElmer, Shelton, CT) plate reader.
% is scaled to controls: 0 for no effect and ±100 for the full control effect; potency is read from the fitted curve at half-maximal effect.

First: CON(C)C(=O)Nc1ccc(Br)c(Cl)c1
Second: O=C(Nc1ccccc1)N(Cc1ccc(Cl)cc1)C1CCCC1
The “activity change, negative = cytotoxicity” value of the first is lower: -7.24% for the first, 1.9% for the second.

First: O=c1[nH]c(Cl)c(Cl)cc1Cl
Second: Cc1nn(-c2cc(NS(C)(=O)=O)c(Cl)cc2Cl)c(=O)n1C(F)F
The “activity change, negative = cytotoxicity” value of the first is lower: -1.94% for the first, 10.8% for the second.

Compared with `O=C(O)C(Br)CBr` (stereo not given), `C=CC(=O)OCC(C)O` (stereo not given) is higher in “activity change, negative = cytotoxicity” value: -0.459% for the first, 24% for the second.

Going from `CCS(=O)(=O)CCSP(=O)(OC)OC` to `CCCN(CCC)c1c([N+](=O)[O-])cc(S(C)(=O)=O)cc1[N+](=O)[O-]`, the “activity change, negative = cytotoxicity” value falls from 5.16% to -2.48%.

First: ClCCN1CCOCC1
Second: CC(=O)OC1(c2ccccc2)CCN(CCc2ccccc2)CC1
The “activity change, negative = cytotoxicity” value of the first is higher: -3.32% for the first, -9.07% for the second.

First: CC(=O)NNc1ccccc1
Second: NC(=S)Nc1ccccc1
The “activity change, negative = cytotoxicity” value of the first is lower: -5.05% for the first, 8.38% for the second.

Compared with `CC(C)CC(C)Nc1ccc(Nc2ccccc2)cc1` (stereo not given), `O=C(Nc1ccccc1)c1ccccc1I` is higher in “activity change, negative = cytotoxicity” value: -25.5% for the first, 5.39% for the second.

First: CN(CCCC(=O)c1cccnc1)N=O
Second: CCN(CC)c1ccccc1
The “activity change, negative = cytotoxicity” value of the first is lower: 2.26% for the first, 4.92% for the second.

Going from `CCC(C)c1cc([N+](=O)[O-])cc([N+](=O)[O-])c1OC(=O)C=C(C)C` (stereo not given) to `C[As+](C)(C)CC(=O)[O-]`, the “activity change, negative = cytotoxicity” value rises from -15.4% to 0.417%.

First: C=CC(=O)OCCCCOC(=O)C=C
Second: BrCCCCCCBr
The “activity change, negative = cytotoxicity” value of the first is higher: 28.9% for the first, -12.3% for the second.

First: CN1CC[C@]23c4c5ccc(O)c4O[C@H]2[C@@H](O)C=C[C@H]3[C@H]1C5
Second: CC(C)(C)C(=O)C(Oc1ccc(Cl)cc1)n1cncn1 (stereo not given)
The “activity change, negative = cytotoxicity” value of the first is higher: 1.45% for the first, -6.1% for the second.

With `CC(=O)C(Cl)Cl` the “activity change, negative = cytotoxicity” value was 1.14%.

With `CN(C)c1ccccc1` the Potency was “inactive”.
For `CC(NC(C)(C)C)C(=O)c1cccc(Cl)c1` (stereo not given), the Potency was “inactive”.
For `c1ccc(N=Nc2ccccc2)cc1`, the Potency was “inactive”.
For `ClC1=C(Cl)[C@]2(Cl)[C@@H]3[C@@H]4C[C@@H]([C@H]5O[C@@H]45)[C@@H]3[C@@]1(Cl)C2(Cl)Cl`, the Potency was 61.1 µM (active).
With `CCOP(=S)(OCC)SCSC(C)(C)C` the Potency was “inactive”.
In the case of `Oc1cccc2cccnc12`, the Potency is reported as “inactive”.
In the case of `COP(=S)(OC)SCN1C(=O)c2ccccc2C1=O`, the Potency is reported as “inactive”.
For `Oc1ccc(Cl)cc1`, the Potency was “inactive”.
In the case of `c1ccc(OP(Oc2ccccc2)Oc2ccccc2)cc1`, the Potency is reported as “inactive”.
With `c1ccc(N=NNc2ccccc2)cc1` the Potency was “inactive”.
For `CCSC(=O)N1CCCCCC1`, the Potency was “inactive”.

First: CCN(CC)CCN1C(=O)CN=C(c2ccccc2F)c2cc(Cl)ccc21
Second: Cc1ncc2n1-c1ccc(Cl)cc1C(c1ccccc1F)=NC2
The “activity change, negative = cytotoxicity” value of the first is lower: 0.13% [at 42.5 µM] for the first, 1.35% [at 42.5 µM] for the second.

Compared with `O=[N+]([O-])c1ccc([As](=O)(O)O)cc1`, `CC(C)=CCOc1c2occc2cc2ccc(=O)oc12` is lower in “activity change, negative = cytotoxicity” value: 15.5% [at 42.5 µM] for the first, -5.24% [at 42.5 µM] for the second.

For `O=C1CN2CCOC2(c2ccccc2Cl)c2cc(Cl)ccc2N1` (stereo not given), the “activity change, negative = cytotoxicity” value was 10.9% [at 42.5 µM].

Work on `CCCCCCCCCCCCN=C(N)N` yielded an activity change, negative = cytotoxicity of -15.8% [at 3.27 µM].
